Screening data from PubChem BioAssay.
VP16 counter: inhibits Gal4-VP16 luciferase reporter, ROR gamma counter-screen. 3.5% of 310,000 active. Drosophila S2 Gal4-VP16 UAS-luciferase, luminescence, 20 h. Potency, µM (titrated, usually from 53.6 µM), for inactives: at the highest dose activity, negative = inhibition, actives largely listed as inhibitors;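 further: Gal4-VP16 expression switched on by copper sulfate through the metallothionein promoter; potency means the concentration at half of the fitted maximal effect; nearly all actives have a fitted effect of over 50% in size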
TDP1 cell noCPT: qHTS for Inhibitors of human tyrosyl-DNA phosphodiesterase 1 (TDP1): qHTS in cells in absence of CPT. Potency, µM (titrated, usually from 46.2 µM), inactives show at the highest dose activity change, negative = growth inhibition, usual class: inhibitors. DT40 Tdp1-/- hTDP1 cells, no CPT, ATP luminescence, 48 h. 15% of 420,000 active; further: potency means the concentration at half of the fitted maximal effect; nearly all actives have a fitted effect of over 55% in size
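Seeded 400 DT40-hTDP1 cells/well (vehicle DMSO, no 20 nM CPT); pinned compounds; ≥48 hr at 37 °C; CellTiter-Glo luminescence as viability measure.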
RORgamma inh: blocks mouse ROR gamma transcriptional activity | P51450 | Drosophila S2 Gal4-RORgamma UAS-luciferase reporter, 20 h | Potency, µM (series often up to 53.6 µM), for the others: at the top dose activity change, negative = inhibition, hits mostly inhibitors | 5.4% of 310,000 active | AID 2551; further: potency means the concentration at half of the fitted maximal effect; nearly all actives have a fitted effect of over 60% in size
Target sequence (P51450 whole entry, looked up, the tested form may be a part): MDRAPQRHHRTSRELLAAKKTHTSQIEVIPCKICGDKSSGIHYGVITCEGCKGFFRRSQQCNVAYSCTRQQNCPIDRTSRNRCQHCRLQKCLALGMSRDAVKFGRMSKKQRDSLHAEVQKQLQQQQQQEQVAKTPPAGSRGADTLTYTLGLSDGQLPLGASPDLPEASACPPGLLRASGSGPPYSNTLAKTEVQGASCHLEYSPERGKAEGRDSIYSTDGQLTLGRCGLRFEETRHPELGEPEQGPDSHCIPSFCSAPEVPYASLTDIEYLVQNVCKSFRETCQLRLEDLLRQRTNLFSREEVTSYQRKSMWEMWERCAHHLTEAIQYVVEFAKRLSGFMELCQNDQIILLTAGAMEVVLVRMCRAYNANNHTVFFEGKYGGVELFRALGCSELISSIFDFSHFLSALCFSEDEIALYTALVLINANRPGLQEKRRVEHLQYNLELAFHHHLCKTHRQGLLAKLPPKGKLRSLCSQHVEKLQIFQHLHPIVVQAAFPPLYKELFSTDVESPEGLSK
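Compounds are pin-transferred onto Drosophila Schneider cells expressing a copper-inducible Gal4–ROR gamma transactivation domain fusion. After 1 hr, copper sulfate is added to 700 uM final; luciferase is read 20 hr later.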
TDP1 cell CPT: DT40-hTDP1 cell growth loss with CPT | chicken DT40 Tdp1-/-;hTDP1 cells + 20 nM CPT, ATP luminescence, 48 h | 12% of 420,000 active | AID 686979 | Potency, µM (highest dose often 46.2 µM), inactives show at the highest dose activity change, negative = growth inhibition, hits mostly inhibitors; further: potency means the concentration at half of the fitted maximal effect; nearly all actives have a fitted effect of over 55% in size
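Chicken DT40 Tdp1-/- cells stably complemented with human TDP1 were seeded at 400 cells/well in medium containing 20 nM camptothecin, exposed to pin-transferred compounds, and grown at 37 °C for at least 48 hr. Viability was read as ATP luminescence.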
IL-1B inflam inh: inflammasome signaling inhibition, IL-1 beta readout; THP-1 LPS/ATP IL-1B secretion, AlphaLISA, 16 h; active compounds read low; activity change, % at 57.5 µM; 4.7% of 360,000 active; in the data active means activity change below about -50%; inconclusive means mostly about -30% to -49%
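THP-1 cells pretreated 1 hr with compounds (up to 57.5 uM final), then stimulated with LPS (250 ng/mL final) plus ATP (1.25 mM final); secreted IL-1B measured by AlphaLISA after 16 hr, decreased signal indicating inhibition.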
LDHA inh: inhibitors of human lactate dehydrogenase A; P00338; purified LDHA, NADH/diaphorase-resazurin fluorescence; active compounds read low; activity change, % (values are at about 110 or 230 µM); 0.15% of 480,000 active; AID 1347041; in the data active means activity change below about -30%; inconclusive means mostly about -25% to -30%;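 further: plate controls were DMSO wells for no effect and wells without enzyme for full effect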
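Resorufin fluorescence (ex540/em590), read at 0 and 20 min after diaphorase/resazurin addition, reports the NADH left after a 5 min room-temperature reaction of 2 nM human LDH5 with 0.06 mM NADH and 0.2 mM pyruvate.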
* = called active by the depositor; ? = inconclusive; . = no result given; [ ] = remark or other dose. This is a sample that favours compounds with a hit; in the whole collection about 18% have one here. Unless noted, the call rests on the fitted dose curve; in most records, active means well fitted curve in the direction sought with a large enough effect; inconclusive means small, poorly fitted or top-dose-only effect, or another doubt; inactive means no such curve, though single readings can be large; an effect the other way counts as inactive or inconclusive. Unless noted, on the % scale 0 is the no-effect control and ±100 the full control effect.

SMILES	VP16 counter	TDP1 cell noCPT	RORgamma inh	TDP1 cell CPT	IL-1B inflam inh	LDHA inh
CCCn1nnc(NC(=S)NC(=O)/C=C/c2ccc(Cl)cc2)n1	-20%	-6%	5µM*	-7%	17	-8
Cc1ccc(OCc2cc(C(=O)Nc3ccccc3)oc2C)cc1	-1%	-13%	9%	-5%	-8	-2
CC(C)(C)c1ccc(NC(=S)NCc2cccnc2)cc1	?	15µM*	?	?	18	-6
COCC(C)N=C1NN=C(c2cc(C)n(Cc3ccccc3Cl)c2C)CS1 (configuration not stated)	-11%	12µM*	-31%	13µM*	?	-2
O=C(c1ccc2c(c1)N(Cc1ccccc1)C(=O)c1ccccc1S2=O)N1CCC(Cc2ccccc2)CC1 (configuration not stated)	.	6.5µM*	.	6.5µM*	.	3
CN(C)c1ccc(CCc2ccc(N)cc2)cc1	.	-22%	.	11%	-5	-5
Cc1c(C(=O)Nc2ccc(Nc3ccccc3)cc2)cccc1[N+](=O)[O-]	.	8.2µM*	.	9.2µM*	?	-1
COc1cc2nc(CSCC(=O)N3CCCC3)[nH]c(=O)c2cc1OC	.	.	.	.	.	-17
CCOC(=O)/C(C#N)=C/c1ccsc1C	.	.	.	.	.	-2
CCCCCN=c1ccn(Cc2ccccc2)c2ccccc12	-5%	2.1µM*	16µM*	2.7µM*	.	.
COc1cc2ccccc2ccc1=NO	.	12µM*	.	16µM*	?	-3
O=C(Cc1cccc2cccnc12)NC1CCS(=O)(=O)C1 (configuration not stated)	.	.	.	.	.	3
COc1ccc2oc(-c3ccc(NC(=O)c4ccc(C)cc4)cc3)nc2c1	.	.	.	.	.	-7
CCCOc1ccc(NC(=O)c2ccccc2Cl)c2cccnc12	.	.	.	.	.	6
COc1ccc(N(CC(=O)Nc2cccc(N(C)S(C)(=O)=O)c2)S(=O)(=O)c2ccccc2)cc1Cl	-3%	21µM*	7%	10µM*	-1	-2
CCOC(=O)c1cccc(NC(=O)CSc2cc(=O)n(C)c3ccccc23)c1	.	?	.	21µM*	.	-9
O=C(COc1ncnc2c(Cl)cc(Cl)cc12)Nc1ccc(F)cc1	.	.	.	.	.	-5
O=C(Nc1ccccc1Cl)N1CCC2(CC1)Oc1ccccc1C(=O)N2Cc1ccc(F)cc1	.	21µM*	.	?	.	-5
CC(Sc1nc(N2CCOCC2)nc(N2CCOCC2)n1)C(=O)Nc1ccccc1 (configuration not stated)	4%	-28%	0%	?	19	2
CCOC(=O)c1cc(CC)sc1NC(=O)C(c1ccccc1)c1ccccc1	6%	?	17%	?	-1	-5
Cc1nc(-c2ccc(S(=O)(=O)Nc3cccc(Cl)c3)cc2)co1	-19%	6%	0%	-28%	0	-3
CCOC(=O)c1c(CN2CCN(CCO)CC2)n(C)c2cc(Br)c(OC)cc12	-4%	?	-34%	?	-12	3
O=C(COc1ncnc2ccc(Br)cc12)Nc1ccc(F)cc1	.	.	.	.	.	13
O=C(C1CCCN(S(=O)(=O)c2cccc3nsnc23)C1)N1CCN(c2ccccc2F)CC1 (configuration not stated)	.	15µM*	.	18µM*	.	-4
Cc1ccc(C)c(OCCn2cc(/C=C(\C#N)C(=O)NCc3cccs3)c3ccccc32)c1	-3%	-2%	-9%	0%	0	0
SMILES	VP16 counter	TDP1 cell noCPT	RORgamma inh	TDP1 cell CPT	IL-1B inflam inh	LDHA inh
C[C@@]12C(=O)Nc3cc(F)ccc3C(=O)N1[C@H]1c3ccccc3OC[C@@H]1[C@@H]2c1ccccc1	.	?	.	?	-75*	3
CCC(CC)C(=O)Nc1cccc(C(=O)Nc2ccc(S(=O)(=O)Nc3ccc(C)cc3)cc2)c1	-22%	?	?	21µM*	?	3
OCCCc1cn(Cc2ccccc2)c2ccccc12	3%	-12%	6%	-7%	13	-3
NC(=O)NNC(=O)Nc1ccccc1	.	.	.	.	.	1
O=C(NC1(C(=O)O)CCCCC1)C1CCCO1 (configuration not stated)	.	.	.	.	.	11
Cc1ccc(C(=O)/C=C/c2ccc(Br)cc2F)o1	.	.	.	.	.	-4
Cc1cccc2cc(CN(Cc3cccs3)S(=O)(=O)c3ccc4c(c3)OCCO4)c(=O)[nH]c12	3%	23µM*	22%	?	-8	-8
CC1CCN(S(=O)(=O)c2ccc3c(c2)CC(C)N3C(=O)C2CCC2)CC1 (configuration not stated)	?	16µM*	?	21µM*	-17	0
Cc1cccc(N(C)c2nc3ccc(C)cc3n3nnnc23)c1	.	?	.	?	.	-7
CC(Sc1nc(N(C)C)nc(N2CCOCC2)n1)C(=O)Nc1ccccc1 (configuration not stated)	.	7.3µM*	10%[0.365 µM]	-26%	9	-1
O=C(Nc1c2c(nn1-c1ccc(Cl)cc1)CS(=O)(=O)C2)c1ccc(Br)cc1	.	16µM*	.	23µM*	.	-4
N=c1ccn2c(n1)O[C@H]1[C@@H](CO)[C@H](O)O[C@H]12	.	0.0058µM*	.	0.037µM*	39	-7
CCCCc1ccc(NC(=S)N2CCN(c3ncccn3)CC2)cc1	?	-27%	4.5µM*	-3%	34	-7
O=C(c1ccc(N2CCCC2)c([N+](=O)[O-])c1)N1CCc2ccccc2C1	.	29µM*	.	16µM*	?	4
Cc1cccc2c(C(O)c3cn(C)c4ccccc34)c[nH]c12 (configuration not stated)	.	16µM*	.	11µM*	.	.
O=C(CSC1=NCCS1)Nc1ccccc1F	?	?	-7%	-25%	2	-14
CCc1nc(NC(CC)CO)c(C#N)c2c1CCCC2 (configuration not stated)	.	.	.	.	.	-34*
O=C(Nc1ccc(CSc2ccccc2)cc1)c1ccc(F)cc1	.	.	.	.	.	4
COc1ccc(-c2nc(N)nc(C(F)(F)F)c2-c2csc(C)n2)c(O)c1	-3%	-9%	31%	-4%	68	0
CCOc1ccc(NC(=O)C2CSC(c3ccncc3)=N2)cc1 (configuration not stated)	-4%	?	-7%	23µM*	-11	-6
Cc1ccc(NC(=O)C(NS(=O)(=O)c2ccc3c(c2)CCC(=O)N3)c2ccccc2)cc1C (configuration not stated)	.	13µM*	.	?	.	3
CCS(=O)(=O)c1ncc(N(Cc2ccccc2)Cc2ccco2)c(C(=O)Nc2ccccc2C)n1	.	-23%	.	-18%	.	-9
